Assay results from PubChem BioAssay (EPA / NIEHS).
The source made the active and inactive calls. The calls were made as follows: active = hit-call score of the fitted dose curve at least 0.9, where 1 is the maximum; inactive = score below 0.9.

Tests used:
[1] = read-out: TIMP metallopeptidase inhibitor 1 (TIMP1), TIMP1 (gene 7076); assay: BSK_hDFCGF_TIMP1: BioMAP Diversity Plus: hDFCGF Assay for TIMP metallopeptidase inhibitor 1 (TIMP1) Biomarker Activity (AID 2283062); conditions: primary human foreskin fibroblasts; actives raise or lower the signal
How it was run: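 Primary human foreskin fibroblasts in the hDFCGF system were dosed with compound for 24 h, then TIMP-1 was measured by ELISA. Activity was fitted bidirectionally relative to DMSO control; parallel SRB staining assessed cytotoxicity.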

[2] = read-out: Monokine induced gamma interferon (MIG), CXCL9 (gene 4283); assay: BSK_hDFCGF_MIG: BioMAP Diversity Plus: hDFCGF Assay for Monokine induced gamma interferon (MIG) Biomarker Activity (AID 2283063); conditions: primary human foreskin fibroblasts; actives raise or lower the signal
How it was run: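 ELISA read-out of MIG from primary human dermal fibroblasts 24 h post-dosing. Gain or loss of signal fitted bidirectionally, DMSO as baseline.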

[3] = read-out: Matrix Metallopeptidase 1 (MMP1), MMP1 (gene 4312); assay: BSK_hDFCGF_MMP1: BioMAP Diversity Plus: hDFCGF Assay for Matrix Metallopeptidase 1 (MMP1) Biomarker Activity (AID 2283064); conditions: primary human foreskin fibroblasts; actives raise or lower the signal
How it was run: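 ELISA read-out of MMP1 from human foreskin fibroblasts (primary skin cells), 24 h post-dose. Gain or loss of signal was fitted bidirectionally versus DMSO negative control; cytotoxicity was checked by SRB in parallel cultures.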

[4] = read-out: Vascular cell adhesion molecule 1 (VCAM1), VCAM1 (gene 7412); assay: BSK_hDFCGF_VCAM1: BioMAP Diversity Plus: hDFCGF Assay for Vascular cell adhesion molecule 1 (VCAM1) Biomarker Activity (AID 2283065); conditions: primary human foreskin fibroblasts; actives raise or lower the signal
How it was run: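 Primary human foreskin fibroblasts (hDFCGF system) were dosed with chemical and VCAM-1 was measured by ELISA 24 h later. Bidirectional curve fitting used DMSO as negative control and activity baseline.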

[5] = read-out: Plasminogen activator inhibitor-1 (PAI1), SERPINE1 (gene 5054); assay: BSK_hDFCGF_PAI1: BioMAP Diversity Plus: hDFCGF Assay for Plasminogen activator inhibitor-1 (PAI1) Biomarker Activity (AID 2283066); conditions: primary human foreskin fibroblasts; actives raise or lower the signal
How it was run: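 PAI-1 levels in human dermal foreskin fibroblasts were quantified by ELISA 24 h after dosing, with gain or loss analysed against DMSO. Overt cytotoxicity was checked by sulforhodamine B total-protein staining in parallel cultures.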

[6] = read-out: Intercellular Adhesion Molecule 1 (ICAM1), ICAM1 (gene 3383); assay: BSK_KF3CT_ICAM1: BioMAP Diversity Plus: KF3CT Assay for Intercellular Adhesion Molecule 1 (ICAM1) Biomarker Activity (AID 2283067); conditions: primary human keratinocytes with fibroblasts; actives raise or lower the signal
How it was run: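 Human keratinocyte plus foreskin fibroblast primary co-culture was exposed to chemical for 24 h. ICAM-1 was then quantified by ELISA, and the data were fit bidirectionally against DMSO as the negative control and baseline.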

[7] = read-out: Interferon-gamma inducible Protein 10 (IP10), CXCL10 (gene 3627); assay: BSK_KF3CT_IP10: BioMAP Diversity Plus: KF3CT Assay for Interferon-gamma inducible Protein 10 (IP10) Biomarker Activity (AID 2283068); conditions: primary human keratinocytes with fibroblasts; actives raise or lower the signal
How it was run: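 In a primary skin co-culture of keratinocytes and fibroblasts, IP-10 is quantified by ELISA at 24 h after dosing. SRB staining of parallel wells monitors overt toxicity. Curves are fitted both directions against DMSO.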

[8] = BSK_KF3CT_SRB: Viability Assessment in the BioMAP Diversity Plus: KF3CT Assay (AID 2283069); conditions: primary human keratinocytes with fibroblasts;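 also: read 24 h after compound addition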
How it was run: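 SRB read-out at 560 nm (0.1% stain, TCA-fixed cells) gauges overt cytotoxicity in a human skin keratinocyte–fibroblast co-culture 24 h post-dosing. Signal change was fitted bidirectionally relative to DMSO control.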

[9] = read-out: Interleukin-1 alpha (IL1a), IL1A (gene 3552); assay: BSK_KF3CT_IL1a: BioMAP Diversity Plus: KF3CT Assay for Interleukin-1 alpha (IL1a) Biomarker Activity (AID 2283070); conditions: primary human keratinocytes with fibroblasts; actives raise or lower the signal
How it was run: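 Primary skin co-culture (keratinocytes, foreskin fibroblasts), 24 h exposure; ELISA for IL-1a; bidirectional curve fit vs DMSO.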

[10] = read-out: Transforming growth factor beta 1 (TGFb1), TGFB1 (gene 7040); assay: BSK_KF3CT_TGFb1: BioMAP Diversity Plus: KF3CT Assay for Transforming growth factor beta 1 (TGFb1) Biomarker Activity (AID 2283072); conditions: primary human keratinocytes with fibroblasts; actives raise or lower the signal
How it was run: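 ELISA quantifies TGF-b1 at 24 h post-dose in a primary human skin co-culture of keratinocytes and fibroblasts, with gain or loss judged against DMSO. Parallel SRB total-protein staining flags overt cytotoxicity.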

[11] = read-out: C-C motif chemokine 2 (Homo sapiens) (UniProt P13500); assay: BSK_KF3CT_MCP1: BioMAP Diversity Plus: KF3CT Assay for Monocyte Chemoattractant Protein 1 (MCP1/CCL2) Biomarker Activity (AID 2283073); conditions: primary human keratinocytes with fibroblasts; actives raise or lower the signal
How it was run: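 Human keratinocyte plus foreskin fibroblast primary co-culture exposed to chemical for 24 h. MCP-1 levels measured by ELISA. Bidirectional curve fitting relative to DMSO negative control as baseline.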

[12] = read-out: urokinase plasminogen activator (uPA), PLAU (gene 5328); assay: BSK_KF3CT_uPA: BioMAP Diversity Plus: KF3CT Assay for urokinase plasminogen activator (uPA) Biomarker Activity (AID 2283075); conditions: primary human keratinocytes with fibroblasts; actives raise or lower the signal
How it was run: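 Skin co-culture (keratinocytes + foreskin fibroblasts), human primary; 24 h post-dose; uPA by ELISA; gain/loss fit vs DMSO baseline.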

[13] = read-out: CD40, CD40 (gene 958); assay: BSK_LPS_CD40: BioMAP Diversity Plus: LPS Assay for CD40 Biomarker Activity (AID 2283076); conditions: primary human HUVEC with PBMC; actives raise or lower the signal
How it was run: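 Primary human umbilical vein endothelial cells co-cultured with peripheral blood mononuclear cells, LPS-stimulated, were dosed with chemical and read 24 h later. CD40 levels were measured by ELISA and fitted bidirectionally against DMSO as negative control and baseline.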

[14] = read-out: E-selectin (Homo sapiens) (UniProt P16581); assay: BSK_LPS_Eselectin: BioMAP Diversity Plus: LPS Assay for Eselectin Biomarker Activity (AID 2283077); conditions: primary human HUVEC with PBMC; actives raise or lower the signal
How it was run: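 Human umbilical vein endothelial cells co-cultured with peripheral blood mononuclear cells under LPS stimulation; E-selectin measured by ELISA 24 h after chemical dosing. Activity fitted bidirectionally against DMSO as negative control and baseline.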

[15] = read-out: Interleukin-8 (IL8), CXCL8 (gene 3576); assay: BSK_LPS_IL8: BioMAP Diversity Plus: LPS Assay for Interleukin-8 (IL8) Biomarker Activity (AID 2283078); conditions: primary human HUVEC with PBMC; actives raise or lower the signal
How it was run: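 Human umbilical vein endothelial cells co-cultured with PBMC were stimulated with LPS; IL-8 levels were measured by ELISA 24 h after chemical dosing. Activity was fitted bidirectionally against DMSO as negative control and baseline.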

[16] = BSK_LPS_SRB: Viability Assessment in the BioMAP Diversity Plus: LPS Assay (AID 2283079); conditions: primary human HUVEC with PBMC;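 also: total protein by sulforhodamine B absorbance as a cytotoxicity measure; measured one day after compound addition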
How it was run: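 Human umbilical vein endothelial cells co-cultured with PBMC (LPS system) were dosed for 24 h. Total protein was stained with 0.1% sulforhodamine B after 10% TCA fixation, read at 560 nm, and fitted bidirectionally against DMSO baseline.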

[17] = read-out: Interleukin-1 alpha (IL1a), IL1A (gene 3552); assay: BSK_LPS_IL1a: BioMAP Diversity Plus: LPS Assay for Interleukin-1 alpha (IL1a) Biomarker Activity (AID 2283080); conditions: primary human HUVEC with PBMC; actives raise or lower the signal
How it was run: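 Human umbilical vein endothelial cells co-cultured with peripheral blood mononuclear cells were LPS-stimulated and exposed to test chemicals for 24 h. IL-1 alpha was quantified by ELISA, with bidirectional curve fitting against DMSO as the negative control and baseline.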

[18] = read-out: Monocyte Chemoattractant Protein-1 (MCP1), CCL2 (gene 6347); assay: BSK_LPS_MCP1: BioMAP Diversity Plus: LPS Assay for Monocyte Chemoattractant Protein-1 (MCP1) Biomarker Activity (AID 2283081); conditions: primary human HUVEC with PBMC; actives raise or lower the signal
How it was run: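 HUVEC plus PBMC co-culture (human primary cells, LPS system) exposed to test chemical for 24 h; MCP-1 measured by ELISA. Bidirectional curve fitting against DMSO baseline; parallel SRB total-protein staining flags overt cytotoxicity.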

[19] = read-out: TIMP metallopeptidase inhibitor 2 (TIMP2), TIMP2 (gene 7077); assay: BSK_KF3CT_TIMP2: BioMAP Diversity Plus: KF3CT Assay for TIMP metallopeptidase inhibitor 2 (TIMP2) Biomarker Activity (AID 2283071); conditions: primary human keratinocytes with fibroblasts; actives raise or lower the signal
How it was run: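 TIMP-2 measured by ELISA at 24 h in human keratinocyte/fibroblast primary co-cultures exposed to chemicals. Both increases and decreases were fitted against DMSO. Parallel cultures were stained with SRB for total protein as an overt-cytotoxicity check.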

[20] = read-out: Matrix Metallopeptidase 9 (MMP9), MMP9 (gene 4318); assay: BSK_KF3CT_MMP9: BioMAP Diversity Plus: KF3CT Assay for Matrix Metallopeptidase 9 (MMP9) Biomarker Activity (AID 2283074); conditions: primary human keratinocytes with fibroblasts; actives raise or lower the signal
How it was run: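 ELISA read-out of MMP-9 at 24 h post-dosing in a co-culture of human skin keratinocytes and foreskin fibroblasts. Gain or loss of signal was fitted in both directions against DMSO.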

Measured: outcome

Sequence of E-selectin (Homo sapiens) (P16581 whole entry, looked up): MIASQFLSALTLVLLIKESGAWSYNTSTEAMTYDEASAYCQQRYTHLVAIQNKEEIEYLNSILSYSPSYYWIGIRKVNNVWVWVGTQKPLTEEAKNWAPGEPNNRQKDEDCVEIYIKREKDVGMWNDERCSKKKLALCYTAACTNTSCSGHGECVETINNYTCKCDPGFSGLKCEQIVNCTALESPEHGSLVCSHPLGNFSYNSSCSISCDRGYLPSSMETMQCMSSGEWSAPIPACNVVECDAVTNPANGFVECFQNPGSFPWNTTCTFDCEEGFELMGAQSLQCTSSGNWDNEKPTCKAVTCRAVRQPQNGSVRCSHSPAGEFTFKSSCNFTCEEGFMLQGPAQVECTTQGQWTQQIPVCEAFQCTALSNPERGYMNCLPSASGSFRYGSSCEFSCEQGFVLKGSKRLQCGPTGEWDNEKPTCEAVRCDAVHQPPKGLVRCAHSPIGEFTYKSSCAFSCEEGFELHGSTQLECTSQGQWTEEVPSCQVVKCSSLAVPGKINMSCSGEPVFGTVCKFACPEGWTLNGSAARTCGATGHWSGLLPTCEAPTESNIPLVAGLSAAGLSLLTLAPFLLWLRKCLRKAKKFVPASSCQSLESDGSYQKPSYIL

O=C(O)CCN(C1(C(=O)NO)CCCC1)S(=O)(=O)c1ccc(Oc2ccc(F)cc2)cc1
not listed: [19] | [20]
inactive: all other assays above

CCCC(=O)OCC
not listed: [7] | [8]
inactive: all other assays above

O=c1[nH]c2ccc(S(=O)CCN3CCC(Cc4ccc(F)cc4)CC3)cc2o1 (configuration not stated)
not listed: [7]
inactive: all other assays above

O=C1CCCCCN1
not listed: [7] | [8] | [14]
inactive: all other assays above
